Compound activity deposited in PubChem BioAssay by National Center for Advancing Translational Sciences (NCATS).
Sampled rows, rich in hits. Any-hit rate of the full collection: about 3.2%.
AmpC no deterg: blocks E. coli AmpC beta-lactamase in detergent-free assay. AID 485341. AmpC nitrocefin hydrolysis, absorbance 480 nm, 0.0001% Triton. hit rate 0.52% among 330,000. Potency, µM (series often up to 57.1 µM), for the others: at the highest dose activity change, negative = inhibition, actives largely listed as inhibitors;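 note: plate controls were no compound for no effect and no enzyme for full effect; nearly all actives have a fitted effect of over 20% in size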
Target sequence (P00811 whole entry, looked up): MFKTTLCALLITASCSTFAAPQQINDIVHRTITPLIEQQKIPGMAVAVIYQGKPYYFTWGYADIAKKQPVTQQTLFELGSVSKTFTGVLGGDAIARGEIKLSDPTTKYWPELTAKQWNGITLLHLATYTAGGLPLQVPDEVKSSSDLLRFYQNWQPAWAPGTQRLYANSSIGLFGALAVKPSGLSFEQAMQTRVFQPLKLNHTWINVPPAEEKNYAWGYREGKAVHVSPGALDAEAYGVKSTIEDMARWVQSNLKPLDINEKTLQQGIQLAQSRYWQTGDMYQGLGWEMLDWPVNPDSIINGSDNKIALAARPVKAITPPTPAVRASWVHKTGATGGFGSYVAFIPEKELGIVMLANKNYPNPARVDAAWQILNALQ
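AmpC (5.3 nM in the dispensed reagent) in 20 mM phosphate pH 7.0 with 0.01% (detergent screen) or 0.0001% Triton X-100 was preincubated with compounds for 15 min at room temperature. Nitrocefin was then added from an 800 uM solution, and hydrolysis was followed at 480 nm.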
Sm TGR inh: inhibitors of Schistosoma mansoni thioredoxin glutathione reductase. Q962Y6. purified TGR, DTNB reduction, TNB absorbance 405 nm. Potency, µM (titrated, usually from 114 µM), for the others: at the highest dose activity change, negative = inhibition, hits mostly inhibitors. hit rate 3% among 360,000; note: nearly all actives have a fitted effect of over 60% in size
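Kinetic colorimetric format: TGR-catalysed, NADPH-driven DTNB reduction monitored via TNB absorbance. Enzyme dispensed at 20 nM; compound exposure 15 min at room temperature before reaction start.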
AmpC detergent: inhibitors of E. coli AmpC beta-lactamase with detergent; P00811; AmpC hydrolysis of nitrocefin, absorbance 480 nm, 0.01% Triton; Potency, µM (highest dose often 114 µM), inactives show at the highest dose activity change, negative = inhibition, hits mostly inhibitors; hit rate 0.041% among 370,000; AID 485294;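 note: 0% = no-compound wells and -100% = no-enzyme wells; nearly all actives have a fitted effect of over 25% in size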
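20 mM phosphate pH 7.0 + 0.01% (detergent screen) or 0.0001% Triton X-100; 5.3 nM AmpC reagent; cpd preinc 15 min RT; nitrocefin (800 uM stock) to start; A480 q20 s × 4 min; Activity was normalised to no-enzyme and no-compound control wells.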
AMA1 RON2 block: inhibitors of Plasmodium falciparum AMA1-RON2 interaction; AlphaScreen AMA1-biotinylated RON2 peptide binding; Potency, µM (highest dose often 58.2 µM), without a hit: at the top dose activity change, negative = inhibition, usual class: inhibitors; hit rate 0.2% among 360,000; AID 720542;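 note: 0% = vehicle wells and -100% = peptide control; nearly all actives have a fitted effect of over 45% in size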
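AMA1 (3D7) with his tag at 25 nM final met compounds first, then biotinylated RON2 peptide at 25 nM; detection used donor plus acceptor beads, 10 µg/mL apiece, read by AlphaScreen after 30 min at room temperature.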
RE007 growth inh: less growth of the S. pombe RE007 Vpr strain. AID 651644. S. pombe RE007 Vpr strain, BacTiter-Glo ATP luminescence, 24 h. Potency, µM (titrated, usually from 92.2 µM), inactives show at the highest dose activity change, negative = less growth, most hits filed as inhibitors. hit rate 0.21% among 360,000; active = well fitted falling curve with a large enough effect; inconclusive = small, poorly fitted or top-dose-only effect; inactive = no such curve, though single readings can be large or run the other way; note: nearly all actives have a fitted effect of over 50% in size
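Fission yeast RE007 carrying one integrated HIV-1 vpr copy, seeded at OD 0.01 in PMG+AL medium with 23 nL pinned compound. Grown 24 h at 30 degrees; viability read by BacTiter-Glo luminescence after 5 min.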
* = called active by the depositor; ? = inconclusive; · = no result given; ! = not confirmed by another sample; [ ] = dose if it differs, or a comment. Unless noted, calls come from the whole dose curve; as a rule, active = well fitted curve in the direction sought with a large enough effect; inconclusive = small, poorly fitted or top-dose-only effect, or another doubt; inactive = no such curve, though single readings can be large; an effect the other way counts as inactive or inconclusive. Unless noted, % is set by controls: 0 for no effect and ±100 for the full control effect; potency is the fitted concentration of half-maximal effect.

SMILES | AmpC no deterg | Sm TGR inh | AmpC detergent | AMA1 RON2 block | RE007 growth inh
CC1(C)CC2CC(C)(CN2Cc2c(O)ccc3ccccc23)C1 (stereo not given) | 11.2µM* | 6.31µM* | -1.8% | 6.9% | -16.4%
CC(=O)c1ccc(S(=O)(=O)N2Cc3ccccc3CC2C(=O)O)cc1 (stereo not given) | -31.3% | 11.2µM* | -10.1% | -0.2% | 29.4%
Cc1nc(N/N=C/c2ccccn2)sc1C | -5.5% | -8.0% | -2.3% | 2.6% | 15.8µM*
CCCCNS(=O)(=O)c1ccc(C)c(-c2nnc3c4ccccc4c(C)nn23)c1 | · | -3.6% | 14.6% | · | ·
COc1ccc(CN(C(=O)c2ccco2)C2CCS(=O)(=O)C2)cc1 (stereo not given) | -16.3% | 8.6% | -19.1% | 19.7% | 2.4%
O=C(Cn1c(=O)n2nc(-c3ccccc3)nc2c2ccccc21)Nc1ccccc1C(F)(F)F | · | -14.4% | 0.8% | · | ·
CNC(=O)C(C#N)(Cc1cc(C(C)=O)ccc1OC)Cc1cc(C(C)=O)ccc1OC | 196.4% | 39.8µM* | -0.7% | -17.5% | -9.9%
O=C(NCc1ccccc1F)C(=O)NCC(c1ccco1)S(=O)(=O)c1ccccc1 (stereo not given) | · | -21.0% | 0.3% | · | ·
O=C(/C=C/c1ccccc1[N+](=O)[O-])Nc1ccccc1 | -35.1% | 8.5% | -9.9% | -0.3% | -15.4%
CCc1ccc(N2C(=O)NC(=O)/C(=C\C=C\c3ccco3)C2=O)cc1 | ? | 11.2µM* | 2.3% | -8.7% | 23.4%
O=C(O)C1=CC(c2ccc(Br)cc2)n2ncnc2N1 (stereo not given) | · | 10.7% | 13.3% | · | ·
O=C(/C=C/NCC(=O)c1ccccc1)c1ccc(Br)cc1 | -35.0% | 20µM* | -0.2% | -2.9% | -7.0%
Cn1cccc1Cc1nnc(SCC(=O)N2CCOCC2)n1-c1ccc(F)cc1 | 2.51µM* | -34.2% | -10.3% | -2.4% | 8.6%
COc1cc(OC)c(NC(=O)C(C)n2nc(-c3ccc(C)cc3)c3c(c2=O)CCCC3)cc1Cl (stereo not given) | · | 5.4% | 13.3% | · | ·
CC(=O)c1ccc2c(c1)C1C=CCC1C(c1ccc(S(=O)(=O)N3CCOCC3)cc1)N2 (stereo not given) | -6.3% | 28.2µM* | -16.3% | -6.6% | -8.0%
O=C1Nc2ccc(Br)cc2/C1=N\N=C\C1=C(N2CCOCC2)C(=C/c2ccccc2)/CC1 | · | · | · | ? | -20.7%
Cc1cccc(-c2nc(SCCCOc3ccccc3Cl)n3[nH]c(=O)cc3n2)c1 | · | 5.0% | -5.2% | · | ·
COc1ccc(N=C2C(=Nc3ccc(OC)cc3)N(c3ccc(OC)cc3)C(=S)N2C)cc1 | 10.8% | -1.2% | 1.7% | 6.7µM* | 7.3%
O=C(COc1ccccc1F)Nc1ccc2nc(SCc3ccccc3)sc2c1 | · | -1.2% | -2.8% | · | ·
Clc1ccc(-c2nc3cnccn3c2Nc2ccc3c(c2)OCO3)cc1 | 22.4µM* | 0.3% | ? | -29.1% | 49.2%
CCN1CCN(C(c2cccc(OC)c2)c2c(O)cc(C)n(Cc3ccco3)c2=O)CC1 (stereo not given) | · | 5.62µM* | 10.8% | · | ·
CCCCOc1ccc(CNC(=O)Cc2ccc(NC(=O)N3CCCCc4ccccc43)cc2)cc1 | · | -1.3% | -3.3% | · | ·
CC1(C)CC(N2CCOCC2)=CC(=[N+]2CCOCC2)C1 | -10.3%[11.4 µM] | 44.7µM* | ? | 13.8% | -4.4%
CC(C)Oc1ccc(CCC(=O)N/N=C/c2ccc3c(c2)OCO3)cc1 | -22.0% | 13.2% | -11.8% | -3.6% | -9.8%
COc1ccccc1C(CCNCc1ccc(N(C)C)cc1)c1ccc(OC(C)C)cc1 (stereo not given) | 49.9% | 5.1% | -3.9% | 8.91µM* | -8.8%
SMILES | AmpC no deterg | Sm TGR inh | AmpC detergent | AMA1 RON2 block | RE007 growth inh
Cc1ccc2onc(CNC(=O)Nc3ccccc3C#N)c2c1 | · | 4.4% | -10.5% | · | ·
CCn1c(=O)cc(OCC(=O)NCc2ccco2)c2ccccc21 | -3.5% | ? | -4.1% | -5.7% | 8.3%
O=C(O)CCc1ccc(-c2ccccc2)n1-c1ccc(C(=O)O)cc1 | -14.8% | 17.8µM* | 2.6% | -1.9% | -12.3%
O=C(Cn1ncn2c(cc3ccccc32)c1=O)NCc1ccc(F)cc1 | · | 0.1% | 7.2% | · | ·
COc1cc(C(O)C(=O)O)ccc1O (stereo not given) | -17.1% | 10µM* | ? | -7.1% | -2.3%[18.4 µM]
COc1cc(OC)c(NC(=O)Cn2c(=O)cc(C(F)(F)F)c3c(C)nn(C)c32)cc1Cl | · | 6.4% | 12.4% | · | ·
O=S(=O)(Nc1cccc(-c2ccc(N3CCCCC3)nn2)c1)c1ccc(Cl)s1 | · | 4.9% | 10.9% | · | ·
CCOc1cc(/C=N/N=C(/N)c2nonc2N)cc(Br)c1OCc1ccc(Cl)cc1 | 15.8µM* | -14.4% | 3.2% | -7.0% | -11.6%
CCOc1ccc(CN(C(=O)c2ccco2)C2CCS(=O)(=O)C2)cc1 (stereo not given) | -7.3% | -30.0% | ? | 5.0% | -6.1%
COC(=O)c1ccccc1NC1=C/C(=N\S(=O)(=O)c2ccc(C(=O)O)cc2)c2ccccc2C1=O | -40.5% | 14.1µM* | -5.9% | ? | ?
CC[C@@]1(c2cccc(C)c2)C(=O)N(C(=O)OC)N1C(=O)OC | -8.2% | 1.58µM* | -11.8% | -3.2% | 9.0%
Cc1cccc(N2CCN(C(=O)c3ccc4c(c3)N(Cc3ccccc3)C(=O)c3ccccc3S4(=O)=O)CC2C)c1 (stereo not given) | · | -5.7% | -11.7% | · | ·
O=C1C2C3C=CC(C3)C2C(=O)N1c1ccccc1 (stereo not given) | -12.4% | -1.7% | 0.0% | 13.5% | 4.8%
COc1ccc(N2C(=O)C(Cl)=C(Nc3c(C)n(C)n(-c4ccccc4)c3=O)C2=O)cc1 | ? | 0.891µM* | -0.4% | -20.8% | -2.7%
CCOC(=O)c1oc2c(c1C)-c1nn(Cc3ccc(Cl)cc3)cc1CC2 | · | -2.9% | -2.7% | · | ·
Cc1ccc(S(=O)(=O)c2nc(-c3ccccc3F)oc2N2CC(C)OC(C)C2)cc1 (stereo not given) | 52.3% | 20µM* | -15.5% | -18.0% | 9.8%
Cc1ccc(-c2ccc(/C=N/NC(=S)Nc3ccccc3)o2)cc1[N+](=O)[O-] | 3.55µM* | 9.7% | -6.3% | 10.7% | 1.1%
O=[N+]([O-])c1ccc(Sc2cc[n+]([O-])c3ccccc23)c([N+](=O)[O-])c1 | -14.9% | 7.94µM* | -1.7% | -18.2% | 3.6%
CCOC(=O)C1=NOC2C(=O)N(c3ccc(Cl)cc3Cl)C(=O)C12 (stereo not given) | -17.5% | 3.55µM* | 0.5% | 2.2% | 1.6%
CCc1ccc(CN(Cc2ccco2)c2cnc(S(C)(=O)=O)nc2C(=O)Nc2ccc(C)c(Cl)c2)cc1 | · | -1.0% | -2.4% | · | ·
N#Cc1ccsc1NC(=O)COC(=O)CCS(=O)(=O)c1ccccc1 | 5.9% | · | · | 19.1% | -2.3%
O=C(O)CCc1ccc(-c2ccccc2)n1-c1cccc(C(=O)O)c1 | -24.1% | 11.2µM* | 7.5% | 2.9% | -15.5%
COc1cc(OC)c(NC(=O)c2nnn(Cc3ccc(C)cc3)c2N)cc1Cl | · | -0.4% | 1.2% | · | ·
Cn1c(SCC(=O)Nc2ccccc2F)nnc1-c1cccnc1 | -4.1% | 3.8% | ? | -0.7% | 5.9%
